Among the data in PMC8384837, “Expanding the binding specificity for RNA recognition by a PUF domain” are binding signal values, retold here.

Positions count from the first letter of the chain named.

Common to all, as to experiment: yeast three-hybrid, YBZ-1, SC-Leu-His + 0.5 mM 3-AT, 4 days
Details in all cases: tags: N-Gal4 AD-HA kept; label: inside an RPR1-promoter hybrid RNA with tandem MS2 sites; ssRNA

For one experiment, the target named is PUM1 PUF domain R8-KHA (Homo sapiens, UniProt Q14671 828-1176, N1122K;Y1123H;Q1126A). The method in brief: (§1)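 Sequencing with Illumina followed PCR amplification of the repeat regions from transformants grown four days on SC-Leu (input) or SC-Leu-His + 0.5 mM 3-AT (selection). The transformants were strain YBZ-1 with a LexA–MS2 coat fusion and a HIS3 reporter, carrying Pumilio-1 PUF domain libraries and matching RNA elements. The interaction score is the log change in variant frequency from input to selection, computed in log2 with a pseudocount of 1 for absent variants.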

The next experiment concerns the target PUM1 PUF domain R8-HFA (Homo sapiens, UniProt Q14671 828-1176, N1122H;Y1123F;Q1126A). Put shortly: as §1
The target in a further experiment is PUM1 PUF domain R5-PRR (Homo sapiens, UniProt Q14671 828-1176, C1007P;Q1011R). Put shortly:
as §1

The target in a further experiment is T1, PUM1 PUF domain R6-EWV (Homo sapiens, UniProt Q14671 828-1176, N1043E;Y1044W;Q1047V).
T1 sequence: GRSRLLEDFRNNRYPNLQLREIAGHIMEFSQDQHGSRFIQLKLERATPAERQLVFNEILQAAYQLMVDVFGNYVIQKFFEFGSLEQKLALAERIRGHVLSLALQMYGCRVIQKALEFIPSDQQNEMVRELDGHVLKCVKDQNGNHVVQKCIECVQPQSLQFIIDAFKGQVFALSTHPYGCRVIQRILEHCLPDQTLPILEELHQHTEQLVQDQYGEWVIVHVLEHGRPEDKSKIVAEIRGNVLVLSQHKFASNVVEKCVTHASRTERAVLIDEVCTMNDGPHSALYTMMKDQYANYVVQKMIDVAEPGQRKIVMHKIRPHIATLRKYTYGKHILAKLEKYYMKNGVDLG
The method in brief: as §1

A further experiment concerns the target PUM1 PUF domain R7-DFE (Homo sapiens, UniProt Q14671 828-1176, S1079D;N1080F). The method in brief:
as §1

A further experiment addresses T2, PUM1 PUF domain R6-NRK (Homo sapiens, UniProt Q14671 828-1176, Y1044R;Q1047K).
T2 sequence: T1 sequence with E216N, W217R, V220K
The method in brief: as §1

The target of the next experiment is T3, PUM1 PUF domain R6-SFV (Homo sapiens, UniProt Q14671 828-1176, N1043S;Y1044F;Q1047V).
T3 sequence: T1 sequence with E216S, W217F
Put shortly:
as §1

In the next experiment the target is PUM1 PUF domain R8-KRT (Homo sapiens, UniProt Q14671 828-1176, N1122K;Y1123R;Q1126T). The method in brief: as §1
Another experiment deals with PUM1 PUF domain R4-AGY (Homo sapiens, UniProt Q14671 828-1176, N971A;H972G;Q975Y). Put shortly:
as §1

The target in another experiment is PUM1 PUF domain R8-IRK (Homo sapiens, UniProt Q14671 828-1176, N1122I;Y1123R;Q1126K). The method in brief: as §1
The next experiment addresses PUM1 PUF domain R8-HHK (Homo sapiens, UniProt Q14671 828-1176, N1122H;Y1123H;Q1126K). Put shortly:
as §1

For a further experiment, the target named is PUM1 PUF domain R5-QSC (Homo sapiens, UniProt Q14671 828-1176, C1007Q;R1008S;Q1011C). The method in brief: as §1
The target in the next experiment is PUM1 PUF domain R5-SGC (Homo sapiens, UniProt Q14671 828-1176, C1007S;R1008G;Q1011C). The method in brief:
as §1

Another experiment deals with PUM1 PUF domain R3-RRK (Homo sapiens, UniProt Q14671 828-1176, C935R;Q939K). Put shortly: as §1
Another experiment addresses PUM1 PUF domain R3-LSQ (Homo sapiens, UniProt Q14671 828-1176, C935L;R936S). Put shortly:
as §1

For another experiment, the target named is PUM1 PUF domain R5-RSK (Homo sapiens, UniProt Q14671 828-1176, C1007R;R1008S;Q1011K). Put shortly: as §1
The target of the next experiment is PUM1 PUF domain R5-KPI (Homo sapiens, UniProt Q14671 828-1176, C1007K;R1008P;Q1011I). The method in brief:
as §1

For another experiment, the target named is PUM1 PUF domain R1-KMV (Homo sapiens, UniProt Q14671 828-1176, S863K;R864M;Q867V). Put shortly: as §1
A further experiment has as its target T4, PUM1 PUF domain R6-RVT (Homo sapiens, UniProt Q14671 828-1176, N1043R;Y1044V;Q1047T).
T4 sequence: T1 sequence with E216R, W217V, V220T
The method in brief: as §1

The next experiment addresses PUM1 PUF domain R7-GVV (Homo sapiens, UniProt Q14671 828-1176, S1079G;N1080V;E1083V). The method in brief:
as §1

Turning to “GGCUAGAACUAGUGGAUCCCCCGGCGCCCGGCGGCUCGAGCCCGGGUAAGUGUAAAUAGUCUGCAUGCCGCCGGGCGCCAUGCCUGCAGGUCGACUCUAGAAAACAUG”, the binding signal was 3.55 log2 enrichment (interaction score) with PUM1 PUF domain R8-KHA; 2.13 log2 enrichment (interaction score) in the experiment with PUM1 PUF domain R8-HFA; 2.16 log2 enrichment (interaction score) in the experiment with PUM1 PUF domain R5-PRR; 1.65 log2 enrichment (interaction score) in the experiment with PUM1 PUF domain R6-EWV; 2.67 log2 enrichment (interaction score) with PUM1 PUF domain R7-DFE; 3.68 log2 enrichment (interaction score) with PUM1 PUF domain R6-NRK. For the same sequence, the binding signal in the experiment with PUM1 PUF domain R6-SFV is 3.58 log2 enrichment (interaction score); with PUM1 PUF domain R8-KRT, 1.36 log2 enrichment (interaction score); with PUM1 PUF domain R4-AGY, 3.24 log2 enrichment (interaction score).
Take “GGCUAGAACUAGUGGAUCCCCCGGCGCCCGGCGGCUCGAGCCCGGGUAAGUGAAAAUAGUCUGCAUGCCGCCGGGCGCCAUGCCUGCAGGUCGACUCUAGAAAACAUG”: the binding signal in the experiment with PUM1 PUF domain R6-EWV was 3.43 log2 enrichment (interaction score).
“GGCUAGAACUAGUGGAUCCCCCGGCGCCCGGCGGCUCGAGCCCGGGUAAGCGUAAAUAGUCUGCAUGCCGCCGGGCGCCAUGCCUGCAGGUCGACUCUAGAAAACAUG”: the binding signal is 3.45 log2 enrichment (interaction score) in the experiment with PUM1 PUF domain R8-HFA, 2.54 log2 enrichment (interaction score) with PUM1 PUF domain R8-IRK, 2.71 log2 enrichment (interaction score) with PUM1 PUF domain R8-KRT and 3.15 log2 enrichment (interaction score) with PUM1 PUF domain R8-HHK.
For the sequence “GGCUAGAACUAGUGGAUCCCCCGGCGCCCGGCGGCUCGAGCCCGGGUAAGUGUGAAUAGUCUGCAUGCCGCCGGGCGCCAUGCCUGCAGGUCGACUCUAGAAAACAUG”, the binding signal with PUM1 PUF domain R5-PRR is 2.13 log2 enrichment (interaction score); with PUM1 PUF domain R5-QSC, 3.71 log2 enrichment (interaction score); with PUM1 PUF domain R5-SGC, 2.36 log2 enrichment (interaction score).
Turning to “GGCUAGAACUAGUGGAUCCCCCGGCGCCCGGCGGCUCGAGCCCGGGUAAGUGUAAUUAGUCUGCAUGCCGCCGGGCGCCAUGCCUGCAGGUCGACUCUAGAAAACAUG”, the binding signal was 4.07 log2 enrichment (interaction score) in the experiment with PUM1 PUF domain R3-RRK and 4.75 log2 enrichment (interaction score) with PUM1 PUF domain R3-LSQ.
As to “GGCUAGAACUAGUGGAUCCCCCGGCGCCCGGCGGCUCGAGCCCGGGUAAGUGUCAAUAGUCUGCAUGCCGCCGGGCGCCAUGCCUGCAGGUCGACUCUAGAAAACAUG”, the binding signal in the experiment with PUM1 PUF domain R5-PRR is 0.75 log2 enrichment (interaction score); in the experiment with PUM1 PUF domain R5-RSK, 3.23 log2 enrichment (interaction score); in the experiment with PUM1 PUF domain R5-KPI, 5.02 log2 enrichment (interaction score).
As to “GGCUAGAACUAGUGGAUCCCCCGGCGCCCGGCGGCUCGAGCCCGGGUAAGUGUAAAUCGUCUGCAUGCCGCCGGGCGCCAUGCCUGCAGGUCGACUCUAGAAAACAUG”, the binding signal with PUM1 PUF domain R1-KMV was 3.19 log2 enrichment (interaction score).
As to “GGCUAGAACUAGUGGAUCCCCCGGCGCCCGGCGGCUCGAGCCCGGGUAAGUGCAAAUAGUCUGCAUGCCGCCGGGCGCCAUGCCUGCAGGUCGACUCUAGAAAACAUG”, the binding signal with PUM1 PUF domain R6-RVT was 4.2 log2 enrichment (interaction score).
On to “GGCUAGAACUAGUGGAUCCCCCGGCGCCCGGCGGCUCGAGCCCGGGUAAGUGUUAAUAGUCUGCAUGCCGCCGGGCGCCAUGCCUGCAGGUCGACUCUAGAAAACAUG”, for which the binding signal in the experiment with PUM1 PUF domain R5-PRR was 3.23 log2 enrichment (interaction score).
Take “GGCUAGAACUAGUGGAUCCCCCGGCGCCCGGCGGCUCGAGCCCGGGUAAGUUUAAAUAGUCUGCAUGCCGCCGGGCGCCAUGCCUGCAGGUCGACUCUAGAAAACAUG”: in the experiment with PUM1 PUF domain R7-GVV, the binding signal is 2.6 log2 enrichment (interaction score).
